# Results reported in PubChem BioAssay.
# Active and inactive are the calls of the source.
# Legend:
# [1] = test system: PRMT1 (protein arginine N-methyltransferase 1); assay: PRMT1 binders on small-molecule microarrays, primary screen, biochemical, small-molecule microarray, 635 nm fluorescence (AID 1088); conditions: small-molecule microarray binding, higher = more signal;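 note: binding of Prmt1 protein to compounds spotted on small-molecule microarray slides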
# [2] = yeast growth modulation, basal conditions, primary screen, YJM789 clinical isolate, OD600, 24 h (AID 1089);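 note: growth of clinical yeast isolate S. cerevisiae YJM 789 seeded 1000 cells per well; test concentration not given here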; conditions: S. cerevisiae YJM789 growth, higher = more signal, called active from +8 up or from −8 down
# [3] = fission yeast growth modulation, primary screen, strain 972, OD600, 24 h, no modulator (AID 1090);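 note: basal condition with compound alone and no growth modifier present; test concentration not given here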; conditions: S. pombe 972 growth, higher = more signal, called active from +8 up or from −8 down
# [4] = S. cerevisiae growth modulation with rapamycin, primary screen, strain BY4716, OD600, 96 h (AID 1091); conditions: higher = more signal, called active from +8 up or from −8 down; note: test concentration not given here
# [5] = target: Torsin-1A-interacting protein 2 (Homo sapiens) (UniProt Q8NFQ8); assay: LULL1 binders on small-molecule microarray, primary screen, cell lysate, human LULL1 lysate, 635/667 nm fluorescence (AID 1092); conditions: hLULL1 lysate binding, 635 nm fluorescence, higher = more signal;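 note: probe is lysate of COS7 cells overexpressing human LULL1; score merges per-feature 667 nm fluorescence with signal-to-noise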
# Torsin-1A-interacting protein 2 (Homo sapiens), sequence (Q8NFQ8 whole entry, looked up): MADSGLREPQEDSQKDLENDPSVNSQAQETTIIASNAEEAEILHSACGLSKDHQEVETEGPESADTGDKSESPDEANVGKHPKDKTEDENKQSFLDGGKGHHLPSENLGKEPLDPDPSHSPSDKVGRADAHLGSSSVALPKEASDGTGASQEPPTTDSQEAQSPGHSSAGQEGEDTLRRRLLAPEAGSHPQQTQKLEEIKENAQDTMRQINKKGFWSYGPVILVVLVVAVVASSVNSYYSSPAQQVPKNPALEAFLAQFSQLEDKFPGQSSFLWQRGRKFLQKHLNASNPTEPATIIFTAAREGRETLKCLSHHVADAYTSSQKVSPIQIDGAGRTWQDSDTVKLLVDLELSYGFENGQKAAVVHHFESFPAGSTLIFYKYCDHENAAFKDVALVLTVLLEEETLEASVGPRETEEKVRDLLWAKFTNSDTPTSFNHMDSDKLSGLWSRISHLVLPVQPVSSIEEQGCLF
# [6] = E. coli growth modulation, two-sided OD650, primary screen, E. coli filamentation project, strain DRC41, 24 h (AID 1093); conditions: OD650, 24 h, higher = more signal, called active from +8 up or from −8 down;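 note: MC1000 strain lacking acrAB efflux and sulA so SOS filamentation is blocked; test concentration not given here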
# [7] = small-molecule microarray binders of probe aLefty2, primary screen, biochemical, biotinylated probe, 635/667 nm fluorescence (AID 1094); conditions: higher = more signal;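 note: score merges spot fluorescence near 667 nm with spot signal-to-noise ratio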
# [8] = test system: Noggin (protein binding on small-molecule microarray); assay: Noggin binders on small-molecule microarray, primary screen, biochemical, 635/667 nm fluorescence (AID 1095); conditions: 635 nm fluorescence, higher = more signal;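 note: score merges 667 nm feature fluorescence with signal to noise over triplicate slides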
# [9] = target: Neurogenic locus notch homolog protein 3 (Homo sapiens) (UniProt Q9UM47); assay: NOTCH3 binders on small-molecule microarray, primary screen, biochemical, 635/667 nm fluorescence (AID 1096); conditions: NOTCH3 binding, 635 nm fluorescence, higher = more signal
# Neurogenic locus notch homolog protein 3 (Homo sapiens), sequence (Q9UM47 whole entry, looked up): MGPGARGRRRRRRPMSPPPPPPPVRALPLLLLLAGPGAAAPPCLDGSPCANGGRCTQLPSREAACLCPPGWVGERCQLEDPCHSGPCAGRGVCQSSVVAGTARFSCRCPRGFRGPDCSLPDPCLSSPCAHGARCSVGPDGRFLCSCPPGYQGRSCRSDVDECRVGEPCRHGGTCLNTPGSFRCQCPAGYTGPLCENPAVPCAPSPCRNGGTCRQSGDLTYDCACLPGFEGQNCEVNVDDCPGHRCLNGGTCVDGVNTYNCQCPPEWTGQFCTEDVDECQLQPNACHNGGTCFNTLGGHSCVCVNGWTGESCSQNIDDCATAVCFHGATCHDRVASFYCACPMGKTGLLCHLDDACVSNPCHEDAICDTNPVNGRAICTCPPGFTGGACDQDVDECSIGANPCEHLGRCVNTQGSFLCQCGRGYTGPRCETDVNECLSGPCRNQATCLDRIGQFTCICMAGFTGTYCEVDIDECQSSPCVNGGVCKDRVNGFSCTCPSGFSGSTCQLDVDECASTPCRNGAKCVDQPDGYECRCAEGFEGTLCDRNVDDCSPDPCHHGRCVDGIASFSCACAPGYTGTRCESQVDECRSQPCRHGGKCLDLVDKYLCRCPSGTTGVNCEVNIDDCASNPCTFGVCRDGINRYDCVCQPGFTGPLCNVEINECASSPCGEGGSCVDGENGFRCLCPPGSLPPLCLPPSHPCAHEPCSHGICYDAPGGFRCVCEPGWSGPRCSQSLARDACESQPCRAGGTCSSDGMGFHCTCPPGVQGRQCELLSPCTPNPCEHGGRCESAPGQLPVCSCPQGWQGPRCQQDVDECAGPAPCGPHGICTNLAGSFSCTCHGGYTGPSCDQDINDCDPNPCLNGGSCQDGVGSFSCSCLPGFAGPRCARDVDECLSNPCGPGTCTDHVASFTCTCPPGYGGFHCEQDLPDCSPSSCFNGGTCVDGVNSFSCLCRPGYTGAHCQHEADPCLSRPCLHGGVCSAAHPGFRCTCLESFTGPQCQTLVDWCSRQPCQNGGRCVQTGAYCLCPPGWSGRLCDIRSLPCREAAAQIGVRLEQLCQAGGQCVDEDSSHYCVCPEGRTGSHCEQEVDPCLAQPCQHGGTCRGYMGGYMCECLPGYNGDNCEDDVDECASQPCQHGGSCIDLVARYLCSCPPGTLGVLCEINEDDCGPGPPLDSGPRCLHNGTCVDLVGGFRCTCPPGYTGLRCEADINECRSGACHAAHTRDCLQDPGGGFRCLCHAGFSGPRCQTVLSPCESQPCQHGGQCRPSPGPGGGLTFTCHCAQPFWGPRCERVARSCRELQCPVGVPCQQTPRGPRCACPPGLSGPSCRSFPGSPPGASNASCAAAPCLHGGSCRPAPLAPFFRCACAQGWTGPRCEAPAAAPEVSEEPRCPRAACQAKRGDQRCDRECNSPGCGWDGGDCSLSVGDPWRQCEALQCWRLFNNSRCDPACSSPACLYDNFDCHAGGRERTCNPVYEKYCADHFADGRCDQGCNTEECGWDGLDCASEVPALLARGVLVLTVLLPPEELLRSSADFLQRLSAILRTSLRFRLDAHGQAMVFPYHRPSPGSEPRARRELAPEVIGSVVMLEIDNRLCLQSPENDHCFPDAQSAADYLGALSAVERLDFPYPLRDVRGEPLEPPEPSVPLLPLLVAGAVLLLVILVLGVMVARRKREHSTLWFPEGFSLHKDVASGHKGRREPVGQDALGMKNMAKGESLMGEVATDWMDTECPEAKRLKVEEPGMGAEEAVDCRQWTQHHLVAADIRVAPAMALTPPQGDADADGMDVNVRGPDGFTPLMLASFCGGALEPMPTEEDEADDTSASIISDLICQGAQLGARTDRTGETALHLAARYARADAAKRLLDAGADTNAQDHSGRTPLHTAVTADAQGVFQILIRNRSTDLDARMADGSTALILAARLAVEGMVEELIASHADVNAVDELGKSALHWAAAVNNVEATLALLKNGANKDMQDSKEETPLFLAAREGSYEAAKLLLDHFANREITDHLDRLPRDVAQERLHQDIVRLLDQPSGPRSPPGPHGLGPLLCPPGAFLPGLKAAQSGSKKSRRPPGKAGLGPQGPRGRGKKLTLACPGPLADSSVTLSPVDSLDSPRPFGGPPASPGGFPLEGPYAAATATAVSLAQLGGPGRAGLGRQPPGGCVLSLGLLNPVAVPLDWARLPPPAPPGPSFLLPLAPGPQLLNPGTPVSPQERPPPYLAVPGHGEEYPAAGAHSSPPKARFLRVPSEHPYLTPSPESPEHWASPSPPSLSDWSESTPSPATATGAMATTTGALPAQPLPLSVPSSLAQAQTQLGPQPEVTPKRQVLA
# [10] = small-molecule microarray binders of probe aEGFR, primary screen, biochemical, biotinylated probe, 635/667 nm fluorescence (AID 1097); conditions: higher = more signal;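 note: probe is a biotinylated anti-EGFR antibody binding compounds printed on slides; score combines fluorescence near 667 nm and signal to noise of each spot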
# [11] = test system: Plasmodium falciparum Sir2 (PF13_0152, Sir2A); assay: pfSir2 binders on small-molecule microarrays, primary screen, biochemical, small-molecule microarray, 635 nm fluorescence (AID 1098); conditions: small-molecule microarray binding, fluorescence 635 nm; higher = more signal;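 note: score merges spot fluorescence intensity with its signal-to-noise ratio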
# [12] = small-molecule microarray binders of probe aDKK1, primary screen, biochemical, biotinylated probe, 635/667 nm fluorescence (AID 1099); conditions: higher = more signal;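 note: score merges 667nm spot fluorescence with signal to noise across triplicate slides; reference of the scale not given here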
# [13] = small-molecule microarray binders of probe aCHRDL2, primary screen, biochemical, biotinylated probe, 635/667 nm fluorescence (AID 1100); conditions: higher = more signal
# [14] = splicing luciferase reporter signal modulators, primary screen, spliceosome inhibition project, cell-based, HEK293, splice +/- reporter (AID 1101); conditions: luminescence, 24 h, higher = more signal, called active from +8 up or from −8 down;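 note: HEK293 cells carrying a splicing-competent luciferase reporter gene; test concentration not given here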
# [15] = target: Fibroblast growth factor 10 (Homo sapiens) (UniProt O15520); assay: FGF10 binders on small-molecule microarrays, primary screen, biochemical, small-molecule microarray, 635 nm fluorescence (AID 1102); conditions: FGF10 binding, fluorescence 635 nm, higher = more signal
# Fibroblast growth factor 10 (Homo sapiens), sequence (O15520 whole entry, looked up): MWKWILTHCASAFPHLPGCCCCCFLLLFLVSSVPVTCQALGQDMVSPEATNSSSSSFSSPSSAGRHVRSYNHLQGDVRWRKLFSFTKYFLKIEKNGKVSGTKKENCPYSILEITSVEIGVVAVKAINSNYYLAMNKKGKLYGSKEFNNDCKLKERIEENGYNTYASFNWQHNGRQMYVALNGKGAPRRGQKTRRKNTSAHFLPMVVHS
# [16] = test system: glycogen synthase kinase-3 (GSK3A per assay name; protocol says GSK3B); assay: GSK3 binders on small-molecule microarrays, primary screen, biochemical, small-molecule microarray, 635 nm fluorescence, GSK3A (AID 1103); conditions: small-molecule microarray binding, fluorescence 635 nm; higher = more signal; note: the record names both GSK3A and GSK3B
# [17] = target: Epidermal growth factor receptor (Homo sapiens) (UniProt P00533); assay: EGFR binders on small-molecule microarrays, primary screen, biochemical, small-molecule microarray, 635 nm fluorescence (AID 1104); conditions: EGFR binding, higher = more signal;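 note: score merges 667 nm emission intensity with spot signal to noise over triplicate slides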
# Epidermal growth factor receptor (Homo sapiens), sequence (P00533 whole entry, looked up): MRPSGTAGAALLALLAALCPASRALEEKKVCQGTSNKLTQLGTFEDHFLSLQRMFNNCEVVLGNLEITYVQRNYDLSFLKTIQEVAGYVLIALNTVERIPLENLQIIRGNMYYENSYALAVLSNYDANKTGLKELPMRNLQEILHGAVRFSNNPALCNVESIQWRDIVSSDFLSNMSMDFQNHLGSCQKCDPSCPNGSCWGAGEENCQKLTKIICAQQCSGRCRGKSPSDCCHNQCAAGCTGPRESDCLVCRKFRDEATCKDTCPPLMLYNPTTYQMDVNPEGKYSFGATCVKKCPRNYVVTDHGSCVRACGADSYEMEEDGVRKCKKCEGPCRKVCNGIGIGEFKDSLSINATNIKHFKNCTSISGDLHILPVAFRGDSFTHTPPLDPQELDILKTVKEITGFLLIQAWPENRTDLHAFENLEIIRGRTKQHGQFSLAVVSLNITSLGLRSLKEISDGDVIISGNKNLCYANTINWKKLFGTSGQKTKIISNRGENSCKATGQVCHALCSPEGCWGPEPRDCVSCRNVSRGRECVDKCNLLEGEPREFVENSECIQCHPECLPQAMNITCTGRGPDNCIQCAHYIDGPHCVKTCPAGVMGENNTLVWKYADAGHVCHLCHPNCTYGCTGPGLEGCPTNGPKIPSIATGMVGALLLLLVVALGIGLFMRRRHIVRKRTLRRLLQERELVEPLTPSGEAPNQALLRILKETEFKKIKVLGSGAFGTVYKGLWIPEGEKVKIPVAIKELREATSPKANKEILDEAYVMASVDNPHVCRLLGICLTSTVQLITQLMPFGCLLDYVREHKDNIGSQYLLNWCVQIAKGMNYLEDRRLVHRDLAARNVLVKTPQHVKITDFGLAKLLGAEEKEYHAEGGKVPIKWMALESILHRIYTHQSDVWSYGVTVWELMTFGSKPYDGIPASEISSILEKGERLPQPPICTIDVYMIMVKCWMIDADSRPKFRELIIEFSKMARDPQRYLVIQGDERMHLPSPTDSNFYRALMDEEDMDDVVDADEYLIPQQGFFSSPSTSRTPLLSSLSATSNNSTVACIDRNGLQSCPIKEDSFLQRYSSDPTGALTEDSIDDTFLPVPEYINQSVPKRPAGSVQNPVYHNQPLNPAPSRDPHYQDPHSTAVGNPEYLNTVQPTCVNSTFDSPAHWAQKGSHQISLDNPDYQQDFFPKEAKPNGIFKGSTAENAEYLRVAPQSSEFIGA
# [18] = target: Follistatin-related protein 3 (Homo sapiens) (UniProt O95633); assay: FSTL3 binders on small-molecule microarrays, primary screen, biochemical, small-molecule microarray, 635 nm fluorescence (AID 1105); conditions: FSTL3 binding, higher = more signal;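 note: score merges emission near 667 nm and signal to noise per printed spot across three slides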
# Follistatin-related protein 3 (Homo sapiens), sequence (O95633 whole entry, looked up): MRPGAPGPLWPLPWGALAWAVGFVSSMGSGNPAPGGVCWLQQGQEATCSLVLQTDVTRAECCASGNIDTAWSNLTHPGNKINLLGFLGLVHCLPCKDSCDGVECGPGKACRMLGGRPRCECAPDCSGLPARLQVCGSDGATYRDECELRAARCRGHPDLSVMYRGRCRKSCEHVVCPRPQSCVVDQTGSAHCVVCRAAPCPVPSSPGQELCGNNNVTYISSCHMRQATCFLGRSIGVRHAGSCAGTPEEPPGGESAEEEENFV
# [19] = target: Dickkopf-related protein 1 (Homo sapiens) (UniProt O94907); assay: DKK1 binders on small-molecule microarrays, primary screen, biochemical, small-molecule microarray, 635 nm fluorescence scan (AID 1106); conditions: DKK1 binding, higher = more signal;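 note: score merges emission near 667 nm with signal to noise over three replicate slides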
# Dickkopf-related protein 1 (Homo sapiens), sequence (O94907 whole entry, looked up): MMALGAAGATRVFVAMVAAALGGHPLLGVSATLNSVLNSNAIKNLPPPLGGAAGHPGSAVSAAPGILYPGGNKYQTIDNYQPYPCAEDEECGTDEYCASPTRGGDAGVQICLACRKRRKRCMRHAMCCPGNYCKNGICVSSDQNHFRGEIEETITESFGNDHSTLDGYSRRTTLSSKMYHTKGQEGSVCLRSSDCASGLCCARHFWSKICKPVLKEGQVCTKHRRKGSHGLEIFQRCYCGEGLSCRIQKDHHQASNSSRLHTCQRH
# [20] = test system: Inhibin beta A chain (activin A); assay: INHBA (activin A) binders on microarrays, primary screen, biochemical, small-molecule microarray, 635 nm fluorescence scan (AID 1107); conditions: small-molecule microarray binding, higher = more signal;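 note: mouse activin A protein probed at 4.33 µg/mL on printed slides; score merges bound-protein fluorescence near 667 nm with spot signal-to-noise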
Compound,composite z-score [1],z-score [2],z-score [3],z-score [4],composite z-score [5],z-score [6],composite z-score [7],composite z-score [8],composite z-score [9],composite z-score [10],composite z-score [11],composite z-score [12],composite z-score [13],z-score [14],composite z-score [15],composite z-score [16],composite z-score [17],composite z-score [18],composite z-score [19],composite z-score [20]
C=C[C@@H](COC(C)=O)N(Cc1ccc([N+](=O)[O-])cc1)S(=O)(=O)c1ccc(Br)cc1,0.876,-0.0928 (inactive),-1.26 (inactive),3.93 (inactive),1.25,2.1 (inactive),0.157,-0.0608,0.733,0.158,0.566,0.965,0.992,-0.807 (inactive),0.599,0.283,0.292,0.352,-0.0075,0.663
O=C1[C@]2(CO)C=C(Br)[C@@H](C[C@@H]2c2ccccc2)[C@@]12CO2,-0.756,-0.904 (inactive),-3.06 (inactive),-0.666 (inactive),-0.556,0.0737 (inactive),-0.227,0.0401,0.224,-0.0828,0.628,0.0144,0.0065,0.359 (inactive),0.208,-0.626,-0.135,0.419,0.357,0.263
COC(=O)[C@@]1(Cc2ccccc2)[C@H]2c3cc(C(=O)N(C)C)n(Cc4c(-c5ccccc5)noc4C)c3C[C@H]2CN1C(=O)c1ccccc1,-0.248,0.315 (inactive),0.555 (inactive),2.84 (inactive),2.7,-1.07 (inactive),0.531,-0.452,0.303,0.235,0.609,0.898,1.18,0.762 (inactive),0.377,0.638,0.144,0.0261,-0.0672,1.22
O=C1N(CCS(=O)(=O)c2ccccc2)Cc2ccccc2[C@H]2OC(c3ccc(OCCCO)cc3)=N[C@@]12CCS(=O)(=O)c1ccccc1,1.57,1.91 (inactive),1.62 (inactive),8.55 (active),3.01,-0.409 (inactive),0.417,0.894,1.06,0.162,1.55,0.883,1.13,-0.872 (inactive),1.03,0.916,0.423,0.411,0.13,1.03
COc1cccc(C(=O)O[C@H]2CC[C@]3(C)C4=C(CCC3C2(C)C)[C@]2(C)CC[C@H]([C@H](C)CCCC(C)C)[C@@]2(C)CC4)c1 (stereo not given in full),-0.0398,-1.73 (inactive),-1.08 (inactive),-0.166 (inactive),0.385,2.43 (inactive),-0.082,0.383,0.618,-0.0158,0.399,-0.056,-0.495,-1.23 (inactive),0.647,0.495,0.527,0.459,0.389,0.468
CN(C)CCCCNC(=O)[C@H]1C[C@H]2C(=O)N[C@@H](Cc3ccccc3)C(=O)N2[C@H]1c1ccc(O)cc1,1.54,-0.368 (inactive),0.523 (inactive),-1.4 (inactive),0.248,1.12 (inactive),0.0274,1.66,1.11,0.116,0.725,-0.0299,-0.0646,-1.03 (inactive),1.4,1.2,0.425,1.39,1.5,-0.44
COCCOC(=O)N1C(=O)[C@@]2(c3cc(C#CCNC(N)=O)ccc31)[C@H](c1ccc(O)cc1)N1[C@H](c3ccccc3)[C@H](c3ccccc3)OC(=O)[C@H]1[C@@H]2C(=O)Nc1nc2ccccc2s1,0.902,-2.82 (inactive),-1.55 (inactive),-1.12 (inactive),1.01,3.57 (inactive),0.218,1.23,1.04,0.13,0.809,0.668,0.476,-0.564 (inactive),1.14,0.306,0.228,0.85,0.562,0.815
COCCOC(=O)N1C(=O)[C@@]2(c3cc(C#CCC(C(=O)OC)C(=O)OC)ccc31)[C@H](C(=O)N1CCN(c3ncccn3)CC1)[C@H]1C(=O)O[C@H](c3ccccc3)[C@H](c3ccccc3)N1[C@@H]2c1ccc(OCCO)cc1,1.55,-0.485 (inactive),0.196 (inactive),5.21 (inactive),2.26,1.36 (inactive),-0.184,0.668,0.946,-0.141,1.56,-0.0747,0.0277,-0.923 (inactive),0.699,1.1,0.275,0.626,-0.0047,0.149
[N-]=[N+]=NCc1ccccc1C[C@]1(C(=O)O)N=C(c2ccc(OCCCO)cc2)O[C@H]1c1ccccc1CN=[N+]=[N-],0.893,-1.17 (inactive),-3.09 (inactive),-1.92 (inactive),3.25,-0.292 (inactive),0.0987,-0.118,0.759,0.0617,1.07,0.804,1.01,-1.17 (inactive),0.126,0.421,-0.125,0.541,-0.742,0.458
